# Reference: the supplement of paper PMC8253809
# Tests used:
# Assay in all cases: growth inhibition (% activity, log2 RLU normalised to DMSO / staurosporine); higher = more growth inhibition
# Settings in all cases: 33 µM
# [1] = system: DIPGX29 (H3.3 K27M diffuse intrinsic pontine glioma line)
# How it was run: (§1)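 The growth-inhibition value comes from CellTiter-Glo luminescence, log2-transformed, normalised per plate to % activity between solvent and positive control wells, and taken as the median over replicates. Treatment of pHGG cell lines and H9-derived neural stem cells with approved drugs was at a single final concentration of about 33 μM, in triplicate, for 7 days at 37 °C, 5% CO2.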
# [2] = system: DIPGX37 (H3.3 K27M diffuse intrinsic pontine glioma line)
# How it was run: as §1
# [3] = system: DIPGX7 (H3.3 K27M diffuse intrinsic pontine glioma line)
# How it was run: as §1
# [4] = system: DIPGX9 (diffuse intrinsic pontine glioma line)
# How it was run: as §1
# [5] = system: HGGX39 (paediatric high-grade glioma line)
# How it was run: as §1
# [6] = system: HGGX6 (H3.3 G34R paediatric high-grade glioma line)
# How it was run: as §1
# [7] = system: HNSC
# How it was run: as §1
# [8] = system: SUDIPGIV (diffuse intrinsic pontine glioma line)
# How it was run: as §1
# [9] = system: SUDIPGVI (diffuse intrinsic pontine glioma line)
# How it was run: as §1
# [10] = system: SUDIPGXIII (diffuse intrinsic pontine glioma line)
# How it was run: as §1
SMILES,growth inhibition [1] [%],growth inhibition [2] [%],growth inhibition [3] [%],growth inhibition [4] [%],growth inhibition [5] [%],growth inhibition [6] [%],growth inhibition [7] [%],growth inhibition [8] [%],growth inhibition [9] [%],growth inhibition [10] [%]
Cc1cccc(CN2CCN(C(c3ccccc3)c3ccc(Cl)cc3)CC2)c1 (stereo not given),6.1,6.46,7.93,8.12,6.5,7.41,3.84,25.4,4.9,4.67
CN(C)CCC(c1ccc(Br)cc1)c1ccccn1 (stereo not given),-0.2,1.72,0.687,0.118,1.57,-1.76,4.12,-0.116,-0.379,1.63
O=C[C@H](O)[C@@H](O)[C@H](O)CO,1.32,0.386,0.91,1.55,1.07,1.49,0.405,-0.641,-1.35,-0.863
Cn1c(=O)c2c(ncn2CC2OCCO2)n(C)c1=O,0.735,3.27,0.989,0.338,4.64,-0.428,12.2,2.59,1.02,0.38
CC[C@@H]1/C=C(\C)C[C@H](C)C[C@H](OC)[C@H]2O[C@@](O)(C(=O)C(=O)N3CCCC[C@H]3C(=O)O[C@H](/C(C)=C/[C@@H]3CC[C@H](Cl)[C@H](OC)C3)[C@H](C)[C@@H](O)CC1=O)[C@H](C)C[C@@H]2OC,1.37,4.05,3.83,5.36,7.81,2.73,8.07,5.69,5.28,5.19
O=c1[nH]c(=O)n([C@H]2C[C@H](O)[C@@H](CO)O2)cc1F,18.6,6.96,12.8,10.7,10.9,14.3,67.3,26.2,4.66,6.72
CC(C)Cn1cnc2c(N)nc3ccccc3c21,0.9,3.11,0.885,0.567,1.26,2.84,0.687,0.0825,3.61,0.156
O=S(=O)(O)NC1CCCCC1,0.811,0.93,1.03,0.594,2.81,1.56,0.385,0.0436,0.0298,-1.99
Cc1cn(-c2cc(NC(=O)c3ccc(C)c(Nc4nccc(-c5cccnc5)n4)c3)cc(C(F)(F)F)c2)cn1,2.27,3.07,4.89,1.74,3.66,2.75,4.26,1.93,2.31,-2.01
C[C@@H]1[C@H](O)[C@@H](C)/C=C/C=C/C=C/C=C/C=C/C=C/C=C/[C@H](O[C@@H]2O[C@H](C)[C@@H](O)[C@H](N)[C@@H]2O)C[C@@H]2O[C@](O)(C[C@@H](O)C[C@@H](O)[C@H](O)CC[C@@H](O)C[C@@H](O)CC(=O)O[C@H]1C)C[C@H](O)[C@H]2C(=O)O,1.5,0.689,0.985,2.51,1.45,3.13,2.79,-0.529,0.154,1.88
COc1cc(C)c(/C=C/C(C)=C/C=C/C(C)=C/C(=O)O)c(C)c1C,5.2,-2.81,6.14,8.33,7.33,6.28,7.89,6.68,4.93,1.6
CCOC(=O)C1=C(C)NC(C)=C(C(=O)OC)C1c1cccc(Cl)c1Cl (stereo not given),2.2,0.16,2.82,2.94,6.84,-1.45,5.27,3.57,1.79,-2.05
CCN1CCN(c2cc3c(cc2F)c(=O)c(C(=O)O)cn3C2CC2)CC1,-0.107,1.21,0.805,1.48,4.31,-0.135,1.17,1.5,1.16,-0.234
O=C(O)CCc1nc(-c2ccccc2)c(-c2ccccc2)o1,-0.808,1.84,-1.35,-1.33,0.585,1.25,-2.45,-2.53,0.464,1.19
Cc1cccc(C)c1OCC(=O)N[C@@H](Cc1ccccc1)[C@@H](O)C[C@H](Cc1ccccc1)NC(=O)[C@H](C(C)C)N1CCCNC1=O,-0.115,1.21,-0.846,1.07,-0.0767,1.3,0.148,-2.8,-1.16,-0.606
CNCCc1ccccn1,0.924,1.45,1.21,1.11,2.84,1.49,1.31,1.96,4.33,-0.14
O=C1[C@@H]2[C@H]3CC[C@H](C3)[C@@H]2C(=O)N1C[C@@H]1CCCC[C@H]1CN1CCN(c2nsc3ccccc23)CC1,-3.28,0.212,1.18,-1.28,2.33,1.59,2.62,-0.0151,0.346,2.16
CCN(CC)CCOC(=O)C1(C2CCCCC2)CCCCC1,-1.15,-1.5,-1.55,-2.17,-2.47,-0.591,-1.91,-0.751,-0.615,0.956
CC(/C=C1\SC(=S)N(CC(=O)O)C1=O)=C\c1ccccc1,-1.36,-1.28,-1.21,0.579,-0.83,-0.392,-2.25,-1.67,-1.06,1.76
N[C@@H]1CCCCN(c2c(F)cc3c(=O)c(C(=O)O)cn(C4CC4)c3c2Cl)C1,-3.25,-0.479,-2,-1.55,-1.72,-3.25,-0.931,-3.46,-2.21,-0.978
CCC[S+]([O-])c1ccc2[nH]c(NC(=O)OC)nc2c1 (stereo not given),3.39,3.5,1.48,2.55,0.691,2.32,3.73,2.81,-0.51,2.63
